This note sets out measurements from PubChem BioAssay (Tox21).

Molecules are shown by their SMILES. Values joined by “and” are separate entries in the source; they are usually repeats but may differ in a detail not shown here. Equal values may be shown once. Records with an inconclusive call do not appear. Some structures have more than one record in an assay (separate samples or runs), and their calls can disagree. Active and inactive are the calls of the source. Unless noted, calls follow the shape of the dose curve; as a rule, active = well fitted curve in the direction sought with a large enough effect in the repeat runs; inconclusive = weak or mixed curves; inactive = no such curve, though single readings can be large; an effect the other way counts as inactive or inconclusive.

A short description of assay [1]: qHTS assay to identify small molecule antagonists of the estrogen related receptor (ERR) signaling pathway from Tox21 library - cell viability counter screen (AID 1224834). Also: nearly all actives have a fitted effect of over 30% in size. Also: potency is read from the fitted curve at half-maximal effect. Put shortly: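 After 17.5 h of compound exposure at 37 C, ERR cells are incubated with CellTiter-Fluor for 30 min and fluorescence intensity serves as the viability measure.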
For orientation: qHTS replaces the single test concentration by a dilution series.

In assay [2] the target is Luciferin 4-monooxygenase (Photinus pyralis) (UniProt P08659). As to the kind of experiment: qHTS assay to identify small molecule inhibitors of firefly luciferase (AID 1224835). Also: nearly all actives have a fitted effect of over 25% in size. Also: potency is read from the fitted curve at half-maximal effect. The gist of the method: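 Biochemical qHTS: compounds run as interplate titrations against purified firefly enzyme, with D-luciferin and ATP each at its KM concentration. Light output recorded by CCD imaging.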

Assay [3] in a line: qHTS assay to identify small molecule agonists of the constitutive androstane receptor (CAR) signaling pathway - cell viability counter screen (AID 1224836). Also: nearly all actives have a fitted effect of over 45% in size. Also: potency is read from the fitted curve at half-maximal effect. The gist of the method:
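HepG2 cells stably carrying hCAR and a CYP2B6-2.2kb reporter were plated 4 h, then given compounds at 15 concentrations plus PK11195 (final 0.75 uM). After 23 h at 37 C, viability was read by CellTiter-Fluor fluorescence.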

Assay [4] in a line: qHTS assay to identify small molecule antagonists of the constitutive androstane receptor (CAR) signaling pathway - cell viability counter screen (AID 1224837). Also: nearly all actives have a fitted effect of over 45% in size. Also: potency is read from the fitted curve at half-maximal effect. Put shortly:
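Counter screen run in HepG2-CYP2B6-hCAR cells: 4 hr settle, compound titration (15 concentrations) with 50 nM CITCO, 23 hr at 37 C/5% CO2, CellTiter-Fluor fluorescence.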

The target of assay [5] is Nuclear receptor subfamily 1 group I member 3 (Homo sapiens) (UniProt Q14994). As to the kind of experiment: qHTS assay to identify small molecule antagonists of the constitutive androstane receptor (CAR) signaling pathway (AID 1224838). Also: nearly all actives have a fitted effect of over 40% in size. Put shortly:
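Cell line: HepG2 double-stable for hCAR and CYP2B6-2.2kb reporter. Agonist: CITCO, 50 nM final. Compounds: 15 concentrations, 24 h, 37 C. Detection: ONE-Glo luminescence.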

Assay [6] in a line: qHTS assay to identify small molecule antagonists of the estrogen related receptor signaling pathway with the pleiotropic PPARgamma coactivator (PGC) from Tox21 10K library - cell viability counter screen (AID 1224840; active = well fitted cell-killing curve with a large enough effect in the repeat runs, not every such curve was filed as active; also: nearly all actives have a fitted effect of over 40% in size). The gist of the method: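 Following seeding of 2,000 PGC/ERR cells/well and 6 hours' incubation, test compounds were delivered in DMSO. The plates then sat 17.5 hours at 37 C before a fluorogenic live-cell protease reagent (CellTiter-Fluor) was read after 30 min.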

The nature of assay [7]: qHTS assay to identify small molecule antagonists of the estrogen related receptor signaling pathway with the pleiotropic PPARgamma coactivator (PGC) from Tox21 10K library (AID 1224841; call rule not given here; also: series mostly up to about 92 µM; actives are mostly falling curves and most rising ones were filed inactive; nearly all actives have a fitted effect of over 50% in size). Put shortly:
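qHTS antagonist format: PGC/ERR cells, 2k/well, compound in DMSO by pin transfer after 6 h attachment, 18 h treatment at 37 C, One-Glo luminescence read at 30 min.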

Assay [8] is described as follows: qHTS assay to identify small molecule agonists of the estrogen related receptor signaling pathway with the pleiotropic PPARgamma coactivator (PGC) from Tox21 10K library (AID 1224842). Also: nearly all actives have a fitted effect of over 15% in size. Put shortly:
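PGC/ERR reporter cell line, 2,000 cells per well, incubated 6 h at 37 C before 23 nL compound in DMSO was added. After 18 h at 37 C, One-Glo luminescence read following 30 min at room temperature.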

Assay [9] is described as follows: qHTS assay to identify small molecule agonists of the hypoxia (HIF-1) signaling pathway - cell viability counter screen (AID 1224844; calls by dose curve; also: nearly all actives have a fitted effect of over 50% in size). Put shortly: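 Cells (HRE-bla ME-180, 2,000 per well) sat 5 hrs at 37C, got compound for 17 hrs, were read for CCF4-AM FRET, and were finally lysed with CellTiter-Glo for a 30 min room-temperature luminescence read.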
Assay [10] is described as follows: qHTS assay to identify small molecule agonists of H2AX (AID 1224845; active = well fitted activation curve with a large enough effect in the signal ratio in the repeat runs, not every such curve was filed as active; the % refers to the signal ratio). Put shortly:
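Wild-type CHO-K1 cells, plated overnight, exposed 3hr at 37C to 15 concentrations (0.76% DMSO final). Lysed, then HTRF anti-pH2AX (S139) cryptate and anti-H2AX-d2 antibodies, 24 hr room temperature; 665/620 nm emission read.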

Assay [11] is described as follows: qHTS assay to identify small molecule agonists of the hypoxia (HIF-1) signaling pathway (AID 1224846; active = well fitted activation curve with a large enough effect in the signal ratio in the repeat runs, not every such curve was filed as active; the % refers to the signal ratio). Put shortly:
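A low-serum medium (0.5% dialyzed FBS) holding 2,000 HRE-bla ME-180 cells per well is preincubated for 5 hrs, dosed with compounds by pintool, and kept a further 17 hrs at 37C, 5% CO2 before CCF4-AM FRET detection of beta-lactamase.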

A short description of assay [12]: qHTS assay to identify small molecule agonists of H2AX - cell viability counter screen (AID 1224847; calls by dose curve; also: top concentration of the series differs between compounds; nearly all actives have a fitted effect of over 30% in size). The gist of the method:
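Wild-type CHO-K1 cells (10% FBS medium) were plated overnight at 37C, exposed to compounds at 15 concentrations for 3 hr at 37C (0.76% DMSO final), and viability was read as CellTiter-Glo luminescence after 30 min at room temperature.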

Assay [13] is described as follows: qHTS assay to identify small molecule antagonists of the estrogen related receptor (ERR) signaling pathway from Tox21 library (AID 1224848). Also: nearly all actives have a fitted effect of over 50% in size. Put shortly:
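ERR reporter cell line (from NTP) seeded 2,000 cells/well, rested 6 h at 37 C/5% CO2, then pin-dosed with compounds in DMSO. After 18 h at 37 C, ONE-Glo added; luminescence read after 30 min at room temperature.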

Assay [14] can be described thus: qHTS RealTime-Glo MT Cell Viability Assay in HepG2 cells - 24 hour (AID 1224867). Also: nearly all actives have a fitted effect of over 50% in size. Put shortly:
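Luminescence read-out: viable HepG2 cells reduce a prosubstrate to a NanoLuc substrate, giving a signal proportional to live cell number. Reads taken at 0, 8, 16, 24, 32 and 40 h of compound exposure at 37 C.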

A short description of assay [15]: qHTS RealTime-Glo MT Cell Viability Assay in HEK293 cells - 32 hour (AID 1224868). Also: nearly all actives have a fitted effect of over 50% in size. Also: potency is read from the fitted curve at half-maximal effect. The gist of the method: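 Nonlytic real-time viability readout: viable cells convert prosubstrate to NanoLuc substrate, giving luminescence proportional to live cell number. HEK293, 600 cells/well, compound added after 5 h, continuous culture at 37 C.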
Assay [16] is described as follows: A CellTox Green Cytotoxicity Assay to monitor cytotoxicity in HEK293 cells - 0 hour (AID 1224869). Also: nearly all actives have a fitted effect of over 50% in size. Put shortly:
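Fluorescence intensity, read at 0, 8, 16, 24, 32 and 40 h of compound treatment, reflected dye binding to DNA of dead HEK293 cells; compounds (23 nL, DMSO) were added 5 h after plating cells with reagent.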

The target in assay [17] is Nuclear receptor subfamily 1 group I member 3 (Homo sapiens) (UniProt Q14994). In words: qHTS assay to identify small molecule agonists of the constitutive androstane receptor (CAR) signaling pathway (AID 1224839). Also: nearly all actives have a fitted effect of over 15% in size. Also: potency is read from the fitted curve at half-maximal effect.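 As to activation: HepG2 cells stably carrying human CAR and a CYP2B6 luciferase reporter; series mostly up to about 92 µM.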 Put shortly:
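HepG2 cells stably expressing hCAR and a CYP2B6-2.2kb luciferase reporter were treated with compounds at 15 concentrations plus 0.75 uM PK11195 (final) for 24 h at 37 C; luminescence was read after ONE-Glo addition.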

Assay [18] concerns the target Thyrotropin receptor (Homo sapiens) (UniProt P16473). In words: qHTS assay to identify small molecule agonists of the thyroid stimulating hormone receptor (TSHR) signaling pathway (AID 1224843; calls by dose curve; also: nearly all actives have a fitted effect of over 45% in size; also: potency is read from the fitted curve at half-maximal effect). Put shortly: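 TSHR-HEK293 cells in agonist mode, 30 min room-temperature step, then cAMP measured by competitive HTRF (cAMP-d2 with anti-cAMP cryptate) after 1 h at room temperature. Tested at 15 concentrations in triplicate.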

Nuclear receptor subfamily 1 group I member 3 (Homo sapiens), sequence (Q14994 whole entry, looked up): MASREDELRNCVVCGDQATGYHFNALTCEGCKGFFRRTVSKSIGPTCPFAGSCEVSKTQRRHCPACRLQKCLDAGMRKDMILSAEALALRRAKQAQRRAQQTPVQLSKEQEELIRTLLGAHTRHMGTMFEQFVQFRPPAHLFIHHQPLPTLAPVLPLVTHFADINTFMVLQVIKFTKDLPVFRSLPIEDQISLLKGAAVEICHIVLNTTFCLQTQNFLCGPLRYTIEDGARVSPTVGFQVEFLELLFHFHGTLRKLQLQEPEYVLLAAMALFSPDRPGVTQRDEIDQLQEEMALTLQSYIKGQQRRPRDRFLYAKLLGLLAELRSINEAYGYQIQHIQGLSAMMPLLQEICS
Thyrotropin receptor (Homo sapiens), sequence (P16473 whole entry, looked up): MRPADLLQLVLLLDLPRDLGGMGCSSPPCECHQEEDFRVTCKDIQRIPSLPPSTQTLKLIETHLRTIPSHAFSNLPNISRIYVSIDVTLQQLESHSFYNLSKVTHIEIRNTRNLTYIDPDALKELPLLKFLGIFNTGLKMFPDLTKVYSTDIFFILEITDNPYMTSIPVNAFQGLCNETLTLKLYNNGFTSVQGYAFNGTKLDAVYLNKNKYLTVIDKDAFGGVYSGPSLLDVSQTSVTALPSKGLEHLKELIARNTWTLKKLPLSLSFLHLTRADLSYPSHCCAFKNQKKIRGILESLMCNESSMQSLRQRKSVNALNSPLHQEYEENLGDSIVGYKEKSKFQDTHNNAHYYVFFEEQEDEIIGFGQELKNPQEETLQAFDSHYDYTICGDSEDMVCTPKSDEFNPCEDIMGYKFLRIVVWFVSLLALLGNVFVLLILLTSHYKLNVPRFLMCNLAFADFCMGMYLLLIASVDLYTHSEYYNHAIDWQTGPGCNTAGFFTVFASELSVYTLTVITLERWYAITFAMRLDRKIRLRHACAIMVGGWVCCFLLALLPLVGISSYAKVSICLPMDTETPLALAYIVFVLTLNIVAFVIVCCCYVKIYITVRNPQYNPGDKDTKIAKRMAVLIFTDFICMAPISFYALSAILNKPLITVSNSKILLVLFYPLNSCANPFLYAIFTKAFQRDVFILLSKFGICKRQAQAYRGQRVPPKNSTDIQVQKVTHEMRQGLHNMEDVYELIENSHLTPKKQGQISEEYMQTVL
Luciferin 4-monooxygenase (Photinus pyralis), sequence (P08659 whole entry, looked up): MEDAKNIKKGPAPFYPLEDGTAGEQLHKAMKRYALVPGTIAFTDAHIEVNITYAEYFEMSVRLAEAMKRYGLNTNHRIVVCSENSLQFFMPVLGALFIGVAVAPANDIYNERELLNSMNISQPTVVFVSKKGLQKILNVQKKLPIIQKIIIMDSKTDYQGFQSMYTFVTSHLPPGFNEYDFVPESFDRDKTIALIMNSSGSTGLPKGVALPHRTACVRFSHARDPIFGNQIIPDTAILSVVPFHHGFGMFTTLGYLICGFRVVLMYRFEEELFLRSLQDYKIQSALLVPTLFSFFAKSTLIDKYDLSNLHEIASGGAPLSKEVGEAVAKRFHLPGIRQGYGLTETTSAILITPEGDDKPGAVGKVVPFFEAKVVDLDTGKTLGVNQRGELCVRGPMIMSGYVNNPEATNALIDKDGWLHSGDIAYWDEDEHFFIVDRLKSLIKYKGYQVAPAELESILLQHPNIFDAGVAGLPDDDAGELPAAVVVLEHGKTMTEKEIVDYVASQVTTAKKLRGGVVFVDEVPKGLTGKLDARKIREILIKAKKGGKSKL

Take `CC1=C(/C=C/C(C)=C/C=C/C(C)=C/CO)C(C)(C)CCC1`: the Potency result in [1], in [2], in assay [3], in assay [4], in [5] and in assay [6] was “inactive” each time. Besides, the Potency entry in assay [7], in assay [8], in assay [9], in assay [10], in assay [12] and in assay [13] was “inactive” each time. Also, the Potency entry in assay [14], in [15] and in assay [16] was “inactive” in each case. The result in [11] was inactive.

Take `Oc1ccc2ccccc2c1N=Nc1ccccc1`: the Potency was 27.3 µM (active) in assay [1]; 12.6 µM (active) and 22.4 µM (active) in [2]; 48.5 µM (active) and 30.6 µM (active) in assay [3]; 30.6 µM (active) in assay [4]; 30.6 µM (active) and 21.7 µM (active) in assay [17]. For the same molecule, the Potency entry in [5], in assay [18], in assay [9], in assay [10], in assay [14] and in assay [15] was “inactive” each time. The Potency entry in [16] was “inactive”. The molecule was called inactive in assay [11].

Consider `CC(=O)Nc1ccc(C(=O)O)cc1`, for which the Potency entry in [1], in [2], in assay [3], in [4], in assay [5] and in [17] was “inactive” in each case. The Potency result in assay [6], in [18], in assay [9], in [10], in [12] and in assay [14] was “inactive” in each case. Besides, the Potency result in assay [15] and in assay [16] was “inactive” each time. The molecule was classed as inactive in [11].

For `Clc1ccc(Cl)c(Cl)c1Cl`, the Potency entry in assay [1], in assay [2], in assay [3], in assay [4], in [5] and in assay [17] was “inactive” throughout. For the same molecule, the Potency entry in assay [6], in assay [18], in assay [9], in assay [10], in assay [12] and in assay [14] was “inactive” throughout. The Potency entry in [15] and in assay [16] was “inactive” each time. In assay [11], the outcome was inactive.

In the case of `CCCCCCCCCCC=CC1CC(=O)OC1=O` (configuration not stated), the Potency entry in assay [1], in [3], in assay [4], in assay [5], in assay [17] and in assay [6] was “inactive” throughout. Moreover, the Potency result in assay [18], in [9], in [10], in assay [12], in assay [14] and in assay [15] was “inactive” throughout. For the same molecule, the Potency result in assay [16] is “inactive”. Moreover, the Potency in assay [2] was 63.6 µM (active) and 71 µM (active). Moreover, the call in assay [11] was inactive.

As to `CCCCCCCCC`, the Potency entry in assay [1], in [2], in assay [3], in assay [4], in assay [5] and in [17] was “inactive” each time. The Potency result in assay [6], in assay [18], in [9], in [10], in [12] and in assay [14] was “inactive” throughout. In addition, the Potency result in [15] and in [16] was “inactive” throughout. Also, in [11], the result was inactive.

Take `c1ccc2[nH]cnc2c1`: the Potency entry in [1], in [2], in [3], in assay [4], in [5] and in assay [17] was “inactive” throughout. The Potency entry in [6], in assay [9], in assay [10], in assay [12], in assay [14] and in assay [15] was “inactive” throughout. For the same molecule, the outcome in [11] was inactive.

In the case of `CCC(C)C=O` (configuration not stated), the Potency entry in assay [1], in assay [2], in assay [3], in [4], in [5] and in assay [17] was “inactive” throughout. Moreover, the Potency entry in assay [6], in assay [9], in assay [10], in assay [12], in assay [14] and in assay [16] was “inactive” in each case. Moreover, the Potency in [18] was 4.32 µM (active) and inactive; in [15], “inactive and 3.47 µM (active)”. Moreover, the molecule was called inactive in assay [11].
